{
  "source": "PubChem BioAssay AID1946",
  "about": "(Johns Hopkins Ion Channel Center, 2009)",
  "note": "Screen size: about 2,400 compounds; about 180 (7.5%) were called active. The sample as a whole holds a higher share of actives than the screen did. A number with no mark means an inactive call.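 How the source made its calls: active means readout below zero, meaning a drop past 3 SD under the dofetilide-free negative control mean; inactive means the rest.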",
  "data": [
    {"target": "Potassium voltage-gated channel subfamily KQT member 2 (Rattus norvegicus) (UniProt O88943)", "sequence (O88943 whole entry, looked up)": "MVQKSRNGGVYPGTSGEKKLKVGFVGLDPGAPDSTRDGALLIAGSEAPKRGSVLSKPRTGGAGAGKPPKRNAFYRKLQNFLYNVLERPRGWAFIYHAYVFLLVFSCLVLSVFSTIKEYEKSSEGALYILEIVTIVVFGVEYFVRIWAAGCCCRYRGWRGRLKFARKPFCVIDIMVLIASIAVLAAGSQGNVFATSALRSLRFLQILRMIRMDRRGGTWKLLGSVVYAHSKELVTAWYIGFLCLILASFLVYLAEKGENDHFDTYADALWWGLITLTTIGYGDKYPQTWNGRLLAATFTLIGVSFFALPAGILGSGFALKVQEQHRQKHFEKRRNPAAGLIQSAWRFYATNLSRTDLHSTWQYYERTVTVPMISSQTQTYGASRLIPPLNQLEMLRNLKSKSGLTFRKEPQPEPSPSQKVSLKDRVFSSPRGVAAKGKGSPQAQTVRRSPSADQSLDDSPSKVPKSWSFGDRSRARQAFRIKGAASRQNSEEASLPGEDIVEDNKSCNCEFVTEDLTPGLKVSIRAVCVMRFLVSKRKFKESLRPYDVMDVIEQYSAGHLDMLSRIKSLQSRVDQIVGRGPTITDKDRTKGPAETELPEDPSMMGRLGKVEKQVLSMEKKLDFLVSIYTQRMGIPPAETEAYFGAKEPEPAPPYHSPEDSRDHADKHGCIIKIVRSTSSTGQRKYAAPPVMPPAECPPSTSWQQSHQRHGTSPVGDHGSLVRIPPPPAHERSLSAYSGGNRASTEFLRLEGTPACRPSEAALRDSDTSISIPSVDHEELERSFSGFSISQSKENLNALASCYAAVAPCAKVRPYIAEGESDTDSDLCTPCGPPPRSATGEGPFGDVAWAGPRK", "assay": "rat KCNQ2 channel inhibition by compounds alone, confirmation, counter-screen for hERG block protector project, cell-based, CHO, FluxOR thallium flux (AID 1946)", "details": "CHO-KCNQ2 cells, FluxOR thallium flux fluorescence; at 10 µM; active compounds read low; zero marks the 3-SD hit cutoff", "values": [
      {"smiles": "C/C(=C/CCC(C)[C@H]1CC[C@@]2(C)C3=C(CC[C@]12C)[C@@]1(C)CCC(=O)C(C)(C)[C@@H]1CC3)C(=O)O", "note": "(stereo not given in full)", "activity change vs negative control": "-13.3% (active)"},
      {"smiles": "CC1=NN(c2nc(-c3ccccc3)cs2)C(=O)C1N=Nc1ccccc1", "note": "(stereo not given)", "activity change vs negative control": "-5% (active)"},
      {"smiles": "CC(=O)/C=C1/C(=O)Nc2ccccc21", "activity change vs negative control": "-4.4% (active)"},
      {"smiles": "Fc1ccc(NC(=S)Nc2nccs2)cc1", "activity change vs negative control": "16.4%"},
      {"smiles": "Cc1cccc(OCC(=O)NC2CCCc3ccccc32)c1C", "note": "(stereo not given)", "activity change vs negative control": "-10.6% (active)"},
      {"smiles": "NC(=O)c1cccc(N=Cc2cc(Cl)cc(Cl)c2O)c1", "activity change vs negative control": "43.3%"},
      {"smiles": "NC(=O)c1nsc(C(=O)N(CC(=O)NCc2ccccc2)c2ccc(F)cc2)c1N", "activity change vs negative control": "-0.6% (active)"},
      {"smiles": "COc1ccccc1NC(=O)C(=O)NNC(=O)c1ccco1", "activity change vs negative control": "47.8%"},
      {"smiles": "C=CCN(CC=C)C(=S)NC(=O)c1ccc([N+](=O)[O-])cc1", "activity change vs negative control": "72.2%"},
      {"smiles": "Cc1ccc(NC(=O)CN2C(=O)S/C(=C/c3ccc(-c4cc(C(=O)O)ccc4C)o3)C2=O)cc1C", "activity change vs negative control": "4.8%"},
      {"smiles": "CCN(CC)CCCNC(=O)c1cn(-c2cccc(OC)c2)c(=O)c2ccccc12", "activity change vs negative control": "-4% (active)"},
      {"smiles": "Cc1ccc(C(=O)CC(=O)COc2ccc(Cl)cc2C)cc1", "activity change vs negative control": "13.2%"},
      {"smiles": "COc1cccc(OCC(=O)NNC(=O)C(=O)Nc2ccc(OC)cc2OC)c1", "activity change vs negative control": "43.2%"},
      {"smiles": "S=c1[nH]c(-c2ccccc2)cs1", "activity change vs negative control": "85.5%"},
      {"smiles": "Cc1cccc(NC(=S)NC(=O)c2ccc(Br)o2)c1C", "activity change vs negative control": "27.3%"},
      {"smiles": "COc1ccc(NC(=O)CC23CC4CC(CC(C4)C2)C3)cn1", "activity change vs negative control": "73.9%"},
      {"smiles": "Cn1nnnc1SCC(=O)Nc1ccccn1", "activity change vs negative control": "8.7%"},
      {"smiles": "CCc1nc(C)ccc1OCC(=O)N1CCc2c([nH]c3ccccc23)C1c1ccccn1", "note": "(stereo not given)", "activity change vs negative control": "-3.7% (active)"},
      {"smiles": "O=c1ccn(Cc2ccc(F)cc2)c2ccnc(C(F)(F)F)c12", "activity change vs negative control": "-1.9% (active)"},
      {"smiles": "Cc1ccc(C(=O)N/N=C(/CC(=O)c2cccs2)C(F)(F)F)cc1", "activity change vs negative control": "28.2%"},
      {"smiles": "Cc1cccc(C(=O)NNC(=S)NC(=O)c2ccccc2)c1", "activity change vs negative control": "26.9%"},
      {"smiles": "COc1ccccc1-n1cnc2sc(C)c(C)c2c1=O", "activity change vs negative control": "11.8%"},
      {"smiles": "O=C(NC(=S)Nc1nc(-c2ccc([N+](=O)[O-])cc2)cs1)c1ccco1", "activity change vs negative control": "42%"},
      {"smiles": "O=c1[nH]c2ccccc2nc1C(F)(F)C(F)F", "activity change vs negative control": "15.2%"},
      {"smiles": "Cc1ccc(NC(=O)CSc2nnc(C3CC3)n2CC2CCCO2)c(C)c1", "note": "(stereo not given)", "activity change vs negative control": "-4.1% (active)"},
      {"smiles": "Cc1cccc(N=Cc2cc(Br)cc(Cl)c2O)c1", "activity change vs negative control": "61.7%"},
      {"smiles": "c1ccc2c(c1)c1ccccc1n1c(-c3ccc4c(c3)OCO4)nnc21", "activity change vs negative control": "11.9%"},
      {"smiles": "O=C(CS(=O)(=O)Cc1ccccc1)Nc1ccc(Cl)cn1", "activity change vs negative control": "7.9%"},
      {"smiles": "COc1ccc(C(=O)NNC(=O)CSc2nnc(COc3ccccc3)n2C)cc1", "activity change vs negative control": "6%"},
      {"smiles": "COc1ccc(C(=O)CC(=O)C(=O)Nc2ccccc2)cc1", "activity change vs negative control": "32.5%"},
      {"smiles": "Cc1ccc(C(=O)N2CCN(c3ccccc3)CC2)cc1S(=O)(=O)N1CCCC1", "activity change vs negative control": "29.7%"},
      {"smiles": "COC(=O)c1c(NS(=O)(=O)Cc2ccccc2)sc2c1CCCC2", "activity change vs negative control": "56.6%"},
      {"smiles": "CCN(C(=S)NC(=O)c1ccccc1Br)C1CCCCC1", "activity change vs negative control": "93.4%"},
      {"smiles": "S=c1[nH]c2ccc(Cl)cc2s1", "activity change vs negative control": "115%"},
      {"smiles": "Cc1c(C)c2ccc(OCC(=O)N[C@@H](Cc3ccccc3)C(=O)O)cc2oc1=O", "activity change vs negative control": "11.8%"},
      {"smiles": "CC1Cc2ccccc2N1C(=S)NC(=O)C1(C)CC1(Cl)Cl", "note": "(stereo not given)", "activity change vs negative control": "59.5%"},
      {"smiles": "Oc1c(N=NC(=S)Nc2ccccc2F)c2ccccc2n1Cc1ccccc1F", "activity change vs negative control": "10.9%"},
      {"smiles": "COc1cc2c(cc1OC)C(C)N(C(=S)NC(=O)c1ccccc1)CC2", "note": "(stereo not given)", "activity change vs negative control": "18.6%"},
      {"smiles": "COc1cccc(C=Nc2cc(C)cc(C)c2)c1O", "activity change vs negative control": "39.5%"},
      {"smiles": "CCOC(=O)C(=CNc1cc(C)ccn1)C(=O)OCC", "activity change vs negative control": "18.2%"},
      {"smiles": "CCOc1ccc(CCNC(=O)Nc2ccccc2C)cc1OCC", "activity change vs negative control": "13.5%"},
      {"smiles": "CC(C)C(=O)Nc1cccc(C(=O)Nc2ccccc2C(=O)O)c1", "activity change vs negative control": "13.7%"},
      {"smiles": "Cc1ccc(NS(=O)(=O)c2ccc(NC(=O)c3ccccc3C(=O)O)cc2)cc1C", "activity change vs negative control": "10.8%"},
      {"smiles": "O=C(NC(=S)N1CCN(Cc2ccc3c(c2)OCO3)CC1)c1cccc(Br)c1", "activity change vs negative control": "61%"},
      {"smiles": "COc1ccc([N+](=O)[O-])cc1N(CC(=O)NCc1ccco1)S(C)(=O)=O", "activity change vs negative control": "9.4%"},
      {"smiles": "Cc1cc(=O)oc2cc(OCC(=O)OCC(=O)NC(C)C)ccc12", "activity change vs negative control": "12.7%"},
      {"smiles": "CN(C(=O)CSc1ncnc2sc(-c3ccccc3)cc12)C1CCS(=O)(=O)C1", "note": "(stereo not given)", "activity change vs negative control": "94.7%"},
      {"smiles": "N#Cc1ccc(-c2nc3ccc(Br)cc3c(=O)n2O)cc1", "activity change vs negative control": "40.3%"},
      {"smiles": "O=C(O)COc1ccc(NC(=O)c2ccc3c(c2)C(=O)N(C2CCCCC2)C3=O)cc1", "activity change vs negative control": "21.1%"},
      {"smiles": "Cc1ccc(/C(O)=C/C(=O)C(=O)NC23CC4CC(CC(C4)C2)C3)cc1", "activity change vs negative control": "32.5%"}
    ]}
  ]
}
